# GRK2 inh: human GRK2 inhibition via aptamer displacement | bead flow cytometry, FAM-aptamer displacement from GRK2 | inhibition of aptamer binding, % at 10 µM | P25098 | actives 0.59% (n = 330,000) | AID 488847;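 active = inhibition of aptamer binding above 40%, roughly 3 SD of noise, on plates passing a quality check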;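 note: median bead fluorescence of bound FAM aptamer so fluorescent compounds give negative values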
# PREPL inhibitor: inhibits the human prolyl oligopeptidase-like enzyme; Q4J6C6; recombinant PREPL, fluorescence polarization activity-based probe; inhibition, % at 5.96 µM; actives 0.68% (n = 320,000); in the data active = inhibition above about 43%;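 note: 0% = enzyme with DMSO and 100% = wells lacking enzyme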
# GASC-1 inh: blocks human GASC-1 demethylase activity; Q9H3R0; actives 0.069% (n = 330,000); inhibition, % at 2.35 µM; GST-JMJD2C(1-420) H3K9me3 demethylation, DELFIA europium;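 active = more than half of a compound's replicate wells show inhibition beyond 50%, single wells judged on their own value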;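 note: signal counts dimethyl H3K9 product captured on neutravidin plate; 0% = median of DMSO wells and 100% = 0.3 times that DMSO median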
# VLA-4 inh: inhibition in a human VLA-4 binding assay; P13612; actives 0.2% (n = 330,000); VLA-4 expressing cells, ligand binding flow cytometry; inhibition, % (about 7 µM as worked out from the volumes in the protocol); in the data active = inhibition above about 50%
# DSG3 Ab inh: human desmoglein-3 autoantibody binding inhibition. P32926. DSG3-coupled beads, scFv-anti-DSG3-GFP binding, flow cytometry; hits give low values. binding (percent of control), % at 10 µM. actives 0.48% (n = 310,000). AID 588358;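 active = binding more than 3 SD below its plate's average and above zero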;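 note: hits lower antibody fragment binding to DSG3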
# An asterisk follows results filed as active; . = not tested or not shown. Sampled rows, rich in hits. Any-hit rate of the full collection: about 1.6%.
SMILES,GRK2 inh,PREPL inhibitor,GASC-1 inh,VLA-4 inh,DSG3 Ab inh
O=C(CO/N=C/c1ccc(OC(F)F)cc1)N1CCc2ccccc21,100.0*,-10.2,-0.6,-13.8,.
Cc1ccc(SC2CC(=O)N(c3ccc4c(c3)OCCO4)C2=O)cc1 (stereo not drawn),1.0,0.1,16.8,-8.4,88.4
Oc1ccc(-c2nccc(-c3ccc(F)cc3)n2)cc1,1.0,13.4,2.0,-5.5,95.7
CCOc1ccccc1N1CCN(CC(O)COC2CCCc3ccccc32)CC1 (stereo not drawn),0.0,16.7,-16.3,1.6,-39.1*
CC(OC(=O)c1cc2sccc2n1C)C(=O)NCc1ccc2c(c1)OCO2 (stereo not drawn),3.0,-13.6,0.5,-7.0,68.6*
CC1(C)CC(=O)C(C(O)c2ccccc2)C(C)(C)N1 (stereo not drawn),1.0,-1.0,6.5,-5.0,72.3*
O=C(CCS(=O)(=O)c1ccccc1)Nc1nc(-c2cccs2)cs1,3.0,-13.5,0.9,8.9,69.1*
CSCCC(NC(=O)COc1ccccc1)C(=O)N(C)Cc1ccc(SC)cc1 (stereo not drawn),3.0,6.3,-2.3,2.0,91.1
CN1C(=O)N(C)C2(C)CC1(C)N(C)C(=O)N2C,4.0,1.0,-18.8,-0.8,98.4
O=C(c1cccc(S(=O)(=O)Nc2ccc(Br)cc2)c1)N1CCCC1,1.0,-1.9,1.1,1.9,107.7
Cc1cnc(C(=O)N2CCN(S(=O)(=O)c3cc(C(F)(F)F)cc(C(F)(F)F)c3)CC2)cn1,.,.,.,.,-16.9*
Cn1cnc(C(=O)NCc2ccccc2)c1C(=O)NCc1ccccc1,2.0,6.8,9.8,10.0,69.9*
O=C(Cn1c(=O)oc2ccccc21)Nc1ccc(S(=O)(=O)N2CCCCC2)cc1,0.0,8.2,-7.5,4.9,84.9
Nc1nc2c(nc(Br)n2[C@@H]2O[C@@H]3COP(=O)(O)O[C@H]3[C@H]2O)c(=O)[nH]1,3.0,8.0,-1.8,45.2,111.9
COc1ccc(-c2nnc3sc(CN4C(=O)c5ccccc5C4=O)nn23)cc1,2.0,0.5,12.0,6.7,101.8
Cn1ncc(Cl)c1C(=O)N/N=C/c1cc2c(cc1[N+](=O)[O-])OCO2,0.0,-3.4,-3.1,10.7,70.6*
Cc1csc(NC(=O)Cc2c[nH]c3ccccc23)n1,0.0,16.8,6.0,-13.7,110.3
C[C@H](CO)N1C[C@H](C)[C@@H](CN(C)C(=O)Nc2ccc3c(c2)OCO3)Oc2ccc(NC(=O)Cn3cnnn3)cc2C1=O,0.0,16.0,68.4*,-1.5,81.1
Nc1c(-c2cccs2)cnn1-c1nc(-c2ccc(F)cc2)cs1,0.0,14.8,1.0,-4.0,-16.2*
CCOc1ccc(C(=O)Nc2ccccc2N2CCN(C(=O)c3ccccc3)CC2)cc1[N+](=O)[O-],3.0,6.9,1.8,-5.4,102.3
C[C@H](NC(=O)c1[nH]cnc1C(=O)Nc1ccc(Cl)cc1)c1ccccc1,0.0,-11.9,8.2,29.0,107.2
CCn1c(CC(=O)Nc2ccc(F)cc2)nnc1SCC(=O)NC1=NCCS1,2.0,0.6,17.0,3.7,-62.5*
COc1cc(/C=C(\C#N)C(=O)N2CCOCC2)cc(Br)c1O,1.0,3.7,7.0,28.9,84.7
NC(=O)COc1cccc2cccnc12,0.0,4.3,73.6*,-6.1,127.0
Cc1ccc(C(=O)CCC(=O)OCC(=O)N(CC(C)C)c2c(N)n(Cc3ccccc3)c(=O)[nH]c2=O)cc1,0.0,-25.8,7.5,25.3,97.1
SMILES,GRK2 inh,PREPL inhibitor,GASC-1 inh,VLA-4 inh,DSG3 Ab inh
O=C(Nc1ccc(Cl)cc1)N1CCN(c2ccccc2)CC1,2.0,15.3,51.9*,-3.4,96.6
CCCCCCOc1ccc(C(=O)n2cnc(N)n2)cc1,0.0,71.6*,3.7,0.4,102.0
Cc1cccc(NC(=O)COc2ccc(/C=N\n3cnnc3)cc2)c1,43.0*,2.6,2.1,18.0,96.1
CC(C)(C)c1ccc(OCC(=O)N/N=C/c2ccc(N3CCOCC3)cc2)cc1,0.0,64.6*,5.2,17.0,104.2
CC(=O)c1cccc(NC(=O)/C=C/c2ccc(S(=O)(=O)N3CCOCC3)cc2)c1,96.0*,5.7,1.3,13.8,112.3
O=C(Cc1cccc2ccccc12)N/N=C/c1ccc2cccc(O)c2n1,4.0,-19.0,-5.6,2.8,58.7*
CCOc1ccc(CNC(=O)CCC(=O)N2Cc3ccccc3Oc3ncccc32)cc1,2.0,4.6,-5.5,-1.1,.
CN(C)c1ccc(C(CNC(=O)c2ccc(C#N)cc2)c2c[nH]c3ccccc23)cc1 (stereo not drawn),0.0,65.1*,-1.5,27.3,117.6
COc1ccc(OC)c(NC(=O)COC(=O)CN(C)S(=O)(=O)c2ccc(C)cc2)c1,100.0*,0.7,-23.2,6.7,94.9
COc1ccc(S(=O)(=O)N2CCN(C(=O)c3cnc(C)cn3)CC2)cc1,2.0,-9.3,-9.4,-0.3,105.3
CCC(C)NC(=O)Cn1c(COc2ccc(Cl)cc2Cl)nc2ccccc21 (stereo not drawn),0.0,13.2,-3.2,-8.4,-1.1*
Cc1cccc(C(=O)NCC(=O)Nc2ccc(S(=O)(=O)Nc3nc(C)cc(C)n3)cc2)c1,1.0,-4.5,-15.7,33.6,96.1
O=C1NC(=O)/C(=C/c2cccc3ccccc23)S1,1.0,12.4,0.8,8.9,115.7
O=C(Nc1nc2cc3c(cc2s1)OCCO3)c1ccc(N2C(=O)CCC2=O)cc1,1.0,2.8,41.4,8.1,81.1*
CCOC(=O)c1ccccc1N/C=C/C(=O)c1ccccc1,0.0,0.5,1.9,0.5,35.9*
CCN(CC)CCCNC(=O)c1ccc(S(=O)(=O)Nc2ccc(C)c(C)c2)cc1,0.0,8.8,-1.5,10.7,111.7
O=C(O)Cc1ccc(O)c(F)c1,0.0,11.7,-17.6,-3.5,67.8*
COc1ccc(NC(=O)CN(C)C(=O)c2cc3c(s2)CCC3)cc1,63.0*,0.2,4.5,6.8,93.2*
CCOc1ccc(S(=O)(=O)N2CCN(C(=O)c3sccc3C)CC2)cc1,2.0,-0.3,19.0,9.6,107.2
C[C@@H]1CN([C@@H](C)CO)S(=O)(=O)c2ccc(Br)cc2O[C@@H]1CN(C)C(=O)C1CC1,.,.,.,.,84.5*
O=C(CNC(=O)c1cccs1)N=Nc1c(O)[nH]c2ccc([N+](=O)[O-])cc12,0.0,13.9,-5.5,-100.6,111.4
Nc1nnn(CC(=O)N/N=C/c2cccc(Cl)c2)n1,1.0,-2.9,-27.5,16.7,77.5*
O=C(COc1ccccc1[N+](=O)[O-])N/N=C/C=C/c1ccco1,0.0,7.7,2.8,6.9,105.6
COc1cccc2cc(C(=O)C3=C(O)C(=O)N(CCN4CCOCC4)C3c3ccc(Cl)cc3)oc12 (stereo not drawn),2.0,15.4,2.0,12.3,116.4
CC1=NN(c2ccccc2)C(=O)/C1=C/c1cccs1,0.0,3.0,0.8,16.8,75.8
O=C(CSc1n[nH]c(-c2ccco2)n1)Nc1ccccc1Cl,0.0,-4.6,-13.3,7.9,43.0*
O=C(NCCN1CCN(S(=O)(=O)c2ccc([N+](=O)[O-])cc2)CC1)C(=O)Nc1ccccc1,5.0,1.5,23.4,0.8,.
COc1ccc(OCCCC(=O)OC(C)C(=O)Nc2ccc(C)cc2)cc1 (stereo not drawn),3.0,-1.6,7.5,7.5,96.9
COc1ccc(-c2cn3c(C)c(C(=O)N4CCN(c5ccccc5F)CC4)sc3n2)cc1,2.0,14.4,-1.5,18.1,111.0

# Screening data (PubChem)
